Compounds with a hit are over-represented: about 9.4% of the library has one in this group of screens.
Rab9 promoter act: Rab9 promoter activation; Huh7 Rab9 promoter-luciferase reporter, luminescence, 24 h; hit rate 2.8% among 320,000; AID 485297; Potency, µM (highest dose often 9.22 µM), for the others: top-dose activation, negative = inhibition, actives largely listed as activators; also: % of control where 0% means no effect; nearly all actives have a fitted effect of over 60% in size
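Quantitative HTS format; Huh7 Rab9-luciferase reporter cells (1500/well) receive compound 2 h post-plating, incubate 24 h at 37 °C, then get luciferase reagent for 10 min before luminescence reading.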
SMN2 splice enh: SMN2 splice variant enhancement. HEK293 SMN2-luciferase splicing reporter, luminescence, 30-36 h. Potency, µM (series often up to 46.1 µM), inactives show at the highest dose activity change, positive = activation, usual class: activators. AID 1458. hit rate 2.8% among 210,000; also: % of control where 0% means no effect; nearly all actives have a fitted effect of over 55% in size
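qHTS luciferase splicing reporter: luminescence rises when SMN2 exon 7 is included in transfected HEK293 cells. Compound exposure lasted 30-36 h at 37C, with 4.5 mM final sodium butyrate as control, followed by a ONE-Glo read.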
ELG1 repair inh: ELG1-dependent DNA repair inhibition; Potency, µM (doses to about 46.1 µM), for the others: top-dose activity change, negative = inhibition, hits mostly inhibitors; hit rate 2.3% among 330,000; HEK293T ELG1-luciferase reporter, luminescence, 16 h; DNA damage induced by 5-fluorouridine; AID 504467; also: % is scaled to controls: 0 for no effect and ±100 for the full control effect; nearly all actives have a fitted effect of over 55% in size
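Luminescence from the luciferase reporter, measured 30 min after ONE-Glo reagent at room temperature, was the read-out. Beforehand, 2,000 cells per well were exposed for 16 hr at 37 °C to 5-fluorouridine together with compound or vehicle.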
FLuc counter: firefly luciferase modulation, counter-screen for miR-21 project; purified FLuc, Km substrates, luminescence inhibition; AID 588342; P08659; Potency, µM (series often up to 57.5 µM), for the others: at the top dose activity change, negative = inhibition, usual class: inhibitors; hit rate 6.9% among 360,000;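 also: plate controls were vehicle for no effect and reference inhibitor for full effect; nearly all actives have a fitted effect of over 55% in size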
Target sequence (P08659 whole entry, looked up): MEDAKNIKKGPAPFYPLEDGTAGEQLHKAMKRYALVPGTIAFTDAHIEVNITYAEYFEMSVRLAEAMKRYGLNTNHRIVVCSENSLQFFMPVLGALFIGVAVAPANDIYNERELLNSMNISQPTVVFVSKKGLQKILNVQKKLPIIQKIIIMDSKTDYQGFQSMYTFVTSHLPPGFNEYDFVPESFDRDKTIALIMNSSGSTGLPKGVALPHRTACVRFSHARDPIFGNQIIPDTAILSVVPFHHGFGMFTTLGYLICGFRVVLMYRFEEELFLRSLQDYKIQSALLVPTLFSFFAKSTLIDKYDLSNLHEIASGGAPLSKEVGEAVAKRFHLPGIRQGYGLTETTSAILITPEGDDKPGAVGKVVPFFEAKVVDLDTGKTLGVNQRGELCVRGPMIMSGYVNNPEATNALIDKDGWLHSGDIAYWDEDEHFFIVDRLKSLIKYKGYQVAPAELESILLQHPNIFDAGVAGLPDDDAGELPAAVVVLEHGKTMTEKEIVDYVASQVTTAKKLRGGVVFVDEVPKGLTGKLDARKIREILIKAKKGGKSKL
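Purified P. pyralis luciferase (10nM final) with 10uM D-luciferin and 10uM ATP (Km levels) in 50mM Tris acetate pH 7.5, 10mM Mg acetate, 0.01% Tween-20, 0.05% BSA; qHTS 6-point titration, ~60 µM downward; luminescence read.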
ELG1 genotoxic: induces genotoxicity in HEK293T cells with luciferase-tagged ELG1; HEK293T ELG1-luciferase reporter, luminescence, 16 h; Potency, µM (highest dose often 46 µM), for the others: top-dose activity change, positive = activation, usual class: activators; hit rate 1.3% among 330,000; AID 504466; also: % of control where 0% means no effect; nearly all actives have a fitted effect of over 60% in size
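Cells (2,000/well) expressing the ELG1-luciferase fusion are dosed by pin tool and kept 16 hr at 37 °C, 5% CO2. Signal comes from ONE-Glo luciferase reagent after 30 min at room temperature.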
NPC1 prom act: NPC1 promoter activation; Potency, µM (doses to about 9.22 µM), without a hit: top-dose activation, most hits filed as activators; hit rate 2.4% among 320,000; Huh7 NPC1 promoter luciferase reporter, 24 h; also: % of control where 0% means no effect; nearly all actives have a fitted effect of over 60% in size
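NPC1 promoter–luciferase Huh7 cells; 24 h compound; luminescence.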
Active calls of the source: *; ? = inconclusive; / = no result given; ! = a repeat was not active; [ ] = remark or other dose. Calls follow the shape of the dose curve; as a rule, active = well fitted curve in the direction sought with a large enough effect; inconclusive = small, poorly fitted or top-dose-only effect, or another doubt; inactive = no such curve, though single readings can be large; an effect the other way counts as inactive or inconclusive. Potency is read from the fitted curve at half-maximal effect.

SMILES	Rab9 promoter act	SMN2 splice enh	ELG1 repair inh	FLuc counter	ELG1 genotoxic	NPC1 prom act
Cn1cccc1-c1nc2ccccc2[nH]1	30%	/	?	17µM*	?	?
CCn1cc(S(=O)(=O)c2ccc(C)cc2)c(=O)c2cc(F)c(N3CCCCCC3)cc21	/	/	/	4%	/	/
CC(C)(C)c1ccc(C(=O)COC(=O)CN2C(=O)NC3(CCCC3)C2=O)cc1	0%	/	10%	8.5µM*	5%	-3%
Cc1c(Cl)cc(C(C)(C)C)c(O)c1Cc1c(C)c(Cl)cc(C(C)(C)C)c1O	/	-48%[9.22 µM]	/	/	/	/
O=C(O)c1ccccc1-c1nc2ccccc2[nH]1	?	13%	?	13µM*	8%	18%
O=c1c(-c2ccc(Br)cc2)coc2c(CN3CCOCC3)c(O)ccc12	-6%	-9%	?	-21%	8%	0%
O=C(Nc1ccc(Cl)cc1)c1cc(S(=O)(=O)N2CCOCC2)cs1	0%	-65%	15µM*	-3%	-5%	-2%
CN(C)CCN(c1ccccn1)c1ccccn1	/	-18%[9.22 µM]	/	/	/	/
CCc1ccc(C2=CC(c3cccc(OC)c3OC)n3c(nc4ccccc43)N2)cc1 (configuration not stated)	/	/	/	4.3µM*	/	/
COc1ccc(C(=O)NNc2ncnc3c2cnn3-c2ccccc2)cc1	/	/	/	-9%	/	/
CCOC(=O)[C@]1(CC(=O)O)CCCC1=O	/	1%[9.22 µM]	/	/	/	/
COc1ccc(OC)c(NC(=O)C2CCN(S(=O)(=O)c3ccc4c(c3)CCCC(=O)N4)CC2)c1	/	/	/	-3%	/	/
CCc1ccc(NC(=O)CN2C(=O)CC(c3ccccc3)Sc3ccccc32)cc1 (configuration not stated)	/	-1%	/	-14%	/	/
Cc1ccccc1-n1ncc(C(C)NS(=O)(=O)c2sccc2C)c1C (configuration not stated)	1%	/	0%	2%	-12%	1%
CCOc1ccc(C(=O)Nc2ccc(N3CCN(C)CC3)cc2)cc1Br	-3%	-6%	?	6µM*	10%	28%
Cc1ccc(NC(=O)CSc2nc3ccccc3nc2Cc2ccccc2)c(C)c1	/	/	/	-2%	/	/
Clc1ccc(-c2cn3c(n2)SCC3)cc1	1.4µM*	11µM*	?	19µM*	15%	1.8µM*
Cc1cc(NC(=O)c2cccc(Br)c2)n[nH]1	?	/	?	19µM*	?	?
CCOc1ccc(CCNC(=O)c2cc3sc(CC)cc3n2C)cc1OCC	/	-17%	/	-7%	/	/
NC1=NC(c2cccc(Cl)c2)n2c(nc3ccccc32)N1 (configuration not stated)	/	18%	/	2%	/	/
Cc1ccc(Cn2c(C)c3cnn(CC(=O)NCCc4ccc(Cl)cc4)c(=O)c3c2C)cc1	/	3%	/	-7%	/	/
CC[C@H]1C2=C3C(CC[C@H]4C(OCc5ccc(F)cc5C(F)(F)F)OC[C@](C)([C@@H]34)N(C(=O)OC(C)(C)C)C2)C(COC)C1COC (some centres not stated)	/	-5%	/	/	/	/
CCN(C(=O)CSc1nc2ccccc2c2nc(CCn3c(C)nc4ccccc43)nn12)c1cccc(C)c1	/	/	/	7%	/	/
CCOc1ccc(NC(=O)CN(C)C(=O)c2cn(-c3ccc(F)cc3)nc2-c2cccc(OC)c2)cc1OCC	1%	/	9.2µM*	-17%	-31%	-3%
Cc1cc(Cl)ccc1OCC(=O)NNC(=O)c1cnccn1	-9%	-43%	-8%	17µM*	2%	-1%
SMILES	Rab9 promoter act	SMN2 splice enh	ELG1 repair inh	FLuc counter	ELG1 genotoxic	NPC1 prom act
CCS(=O)(=O)c1ccc2oc(Nc3ccccc3Cl)nc2c1	0.63µM*	/	?	9.5µM*	5.2µM*	1.6µM*
CCOC(=O)c1csc(-c2ccc3c(c2)CCO3)n1	2.2µM*	/	?	4.8µM*	?	3.5µM*
Cc1ccc(Cl)cc1N1CCN(C(=O)c2cccn2-c2nnc(N3CCCC3)s2)CC1	/	/	/	0%	/	/
CCSc1nnc(NC(=O)c2ccccc2)s1	3.2µM*	11µM*	?	13µM*	?	3.5µM*
O=[N+]([O-])c1ccc(CSCc2ccc(Cl)cc2)cc1	/	-5%[9.22 µM]	/	/	/	/
Cc1ccc(C(=O)Nc2ccccc2C(=O)OCc2cc(=O)n3nc(C4CC4)sc3n2)cc1	/	/	/	-1%	/	/
O=C(C=C=Nc1ccccc1)C(=O)N=C=Cc1ccccc1	-36%	/	4%	4.8µM*	?	-13%
Cc1n[nH]c(C)c1N1C(=O)c2cccc3c(N4CCCCCC4)ccc(c23)C1=O	-6%	-33%	?	-3%	-2%	-5%
Cc1nn2c(C)c(C(=O)NCc3ccco3)cnc2c1-c1ccccc1	/	/	/	-1%	/	/
Cc1ccc(-c2cc(=O)c3ccccc3[nH]2)cc1	?	12%	?	19µM*	10%	19%
O=C(N/N=C/c1ccc(OCC(=O)N2CCCCC2)cc1)c1ccccc1	3%	?	-7%	?	-3%	1%
CC1CCN(C(=O)CSc2nc3ccccc3[nH]2)CC1	3.2µM*	16µM*	?	24µM*	?	2.5µM*
Cc1nn2c(-c3ccc(Cl)cc3)ccnc2c1-c1ccccc1	22%	-5%	?	8.5µM*	8%	?
Cc1ccc2c(Cl)c(C(=O)Nc3cc(C)on3)sc2c1	2.2µM*	?	?	?	8.2µM*	2.8µM*
O=C(NC(=S)N1CCCc2ccccc21)c1ccccc1	2%	-13%	?	?	16%	-5%
CN(C)Cc1ccc(-c2cc3onc(-c4ccccc4)c3c(=O)n2C)cc1	/	-16%[9.22 µM]	/	/	/	/
Cc1nc(N2CCOCC2)c2cc(-c3ccccc3)sc2n1	-4%	-5%	?	21µM*	2%	1%
COc1ccc(-n2nc([N+](=O)[O-])c(=NCCCN3CCCC3=O)n2O)cc1	1.6µM*	31%	?	-2%	?	?
Nc1c(C(=O)Nc2ccccc2)nnn1Cc1ccc(F)cc1Cl	/	8%	/	-1%	/	/
Cc1nn2c(-c3ccco3)ccnc2c1-c1ccc(Br)cc1	/	12%	/	9.5µM*	/	/
Cc1ccc(OCc2nc(-c3ccccn3)n[nH]2)cc1	?	?	?	24µM*	7%	?
O=c1cc(-c2ccccc2)nc2cc(-c3ccco3)[nH]n12	?	/	20%	3.4µM*	16%	22%
CCCCN(CCCC)C(=S)N/N=C/c1c(C)[nH]n(-c2ccccc2)c1=O	-9%	-75%	?	-3%	-7%	-8%
CCOC(=O)C1CCCN(C(=O)c2cc(-c3ccc(C)cc3)nc3ccccc23)C1 (configuration not stated)	16%	-37%	?	4.8µM*	0%	13%

Source: PubChem
